# Where two headings read alike, the source gives them in different places.
# Columns and labels:
# FLT3-autoinhibited = conditions: concentration: 1 μM, replicates: in singlicate; n = 1
# FLT3 = conditions: concentration: 1 μM, replicates: in singlicate; n = 1
# FLT4 = conditions: concentration: 1 μM, replicates: in singlicate; n = 1
# FRK = conditions: concentration: 1 μM, replicates: in singlicate; n = 1
# FYN = conditions: concentration: 1 μM, replicates: in singlicate; n = 1
# GAK = conditions: concentration: 1 μM, replicates: in singlicate; n = 1
# GCN2(Kin.Dom.2,S808G) = test system: T1, GCN2(Kin.Dom.2,S808G); conditions: concentration: 1 μM, replicates: in singlicate; n = 1
# T1 construct: gene EIF2AK4
# GRK1 = conditions: concentration: 1 μM, replicates: in singlicate; n = 1
# GRK2 = test system: T2, GRK2; conditions: concentration: 1 μM, replicates: in singlicate; n = 1
# T2 construct: gene ADRBK1
# GRK3 = test system: T3, GRK3; conditions: concentration: 1 μM, replicates: in singlicate; n = 1
# T3 construct: gene ADRBK2
# GRK4 = conditions: concentration: 1 μM, replicates: in singlicate; n = 1
# GRK7 = conditions: concentration: 1 μM, replicates: in singlicate; n = 1
# GSK3A = conditions: concentration: 1 μM, replicates: in singlicate; n = 1
# GSK3B = conditions: n = 1
# HASPIN = test system: T4, HASPIN; conditions: concentration: 1 μM, replicates: in singlicate; n = 1
# T4 construct: gene GSG2
# HCK = conditions: concentration: 1 μM, replicates: in singlicate; n = 1
# HIPK1 = conditions: concentration: 1 μM, replicates: in singlicate; n = 1
# HIPK2 = conditions: concentration: 1 μM, replicates: in singlicate; n = 1
# HIPK3 = conditions: concentration: 1 μM, replicates: in singlicate; n = 1
# HIPK4 = conditions: concentration: 1 μM, replicates: in singlicate; n = 1
# [1] = concentration: 1 μM, replicates: in singlicate
# 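Further: KINOMEscan kinase panel screen.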
compound,measurement,setting,value
Cc1nnc(-c2ccc(C)c(-c3ccc(C(=O)Nc4ccc(NS(C)(=O)=O)cc4)cc3)c2)o1 [GW702865],%Inh,FLT3-autoinhibited,0%
same,%Inh,FLT3,0%
same,%Inh,FLT4,8%
same,%Inh,FRK,0%
same,%Inh,FYN,17%
same,%Inh,GAK,0%
same,%Inh,"GCN2(Kin.Dom.2,S808G)",10%
same,%Inh,GRK1,0%
same,%Inh,GRK2,0%
same,%Inh,GRK3,0%
same,%Inh,GRK4,0%
same,%Inh,GRK7,0%
same,%Inh,GSK3A,5%
same,%Inh,GSK3B; [1],0%
same,%Inh,HASPIN,46%
same,%Inh,HCK,0%
same,%Inh,HIPK1,0%
same,%Inh,HIPK2,0%
same,%Inh,HIPK3,12%
same,%Inh,HIPK4,0%
Cc1nnc(-c2ccc3ncc(-c4ccc(S(C)=O)cc4)n3c2)o1 (centres unmarked),%Inh,FLT3-autoinhibited,20%
same,%Inh,FLT3,4%
same,%Inh,FLT4,6%
same,%Inh,FRK,29%
same,%Inh,FYN,10%
same,%Inh,GAK,9%
same,%Inh,"GCN2(Kin.Dom.2,S808G)",0%
same,%Inh,GRK1,9%
same,%Inh,GRK2,43%
same,%Inh,GRK3,0%
same,%Inh,GRK4,0%
same,%Inh,GRK7,16%
same,%Inh,GSK3A,1%
same,%Inh,GSK3B; [1],1%
same,%Inh,HASPIN,30%
same,%Inh,HCK,0%
same,%Inh,HIPK1,21%
same,%Inh,HIPK2,40%
same,%Inh,HIPK3,16%
same,%Inh,HIPK4,5%
CCn1cnc2c(N)ncnc21 [GW345098],%Inh,FLT3-autoinhibited,0%
same,%Inh,FLT3,13%
same,%Inh,FLT4,13%
same,%Inh,FRK,10%
same,%Inh,FYN,15%
same,%Inh,GAK,0%
same,%Inh,"GCN2(Kin.Dom.2,S808G)",6%
same,%Inh,GRK1,0%
same,%Inh,GRK2,0%
same,%Inh,GRK3,0%
same,%Inh,GRK4,0%
same,%Inh,GRK7,0%
same,%Inh,GSK3A,6%
same,%Inh,GSK3B; [1],9%
same,%Inh,HASPIN,25%
same,%Inh,HCK,30%
same,%Inh,HIPK1,33%
same,%Inh,HIPK2,5%
same,%Inh,HIPK3,30%
same,%Inh,HIPK4,0%
O=C(NCCNc1ccnc(Nc2ccc(F)cc2)n1)c1cc2ccccc2s1 [GSK1379874],%Inh,FLT3-autoinhibited,0%
same,%Inh,FLT3,0%
same,%Inh,FLT4,9%
same,%Inh,FRK,6%
same,%Inh,FYN,0%
same,%Inh,GAK,0%
same,%Inh,"GCN2(Kin.Dom.2,S808G)",0%
same,%Inh,GRK1,0%
same,%Inh,GRK2,0%
same,%Inh,GRK3,0%
same,%Inh,GRK4,0%
same,%Inh,GRK7,0%
same,%Inh,GSK3A,0%
same,%Inh,GSK3B; [1],6%
same,%Inh,HASPIN,19%
same,%Inh,HCK,0%
same,%Inh,HIPK1,0%
same,%Inh,HIPK2,0%
same,%Inh,HIPK3,0%
same,%Inh,HIPK4,0%
COc1ccc(S(=O)(=O)NC2CCN(c3cc(C)nc(Nc4cccc(C#N)c4)n3)CC2)cc1.O=C(O)C(F)(F)F [GSK1653539],%Inh,FLT3-autoinhibited,0%
same,%Inh,FLT3,0%
same,%Inh,FLT4,2%
same,%Inh,FRK,0%
same,%Inh,FYN,0%
same,%Inh,GAK,0%
same,%Inh,"GCN2(Kin.Dom.2,S808G)",0%
same,%Inh,GRK1,0%
same,%Inh,GRK2,0%
same,%Inh,GRK3,0%
same,%Inh,GRK4,0%
same,%Inh,GRK7,0%
same,%Inh,GSK3A,6%
same,%Inh,GSK3B; [1],0%
same,%Inh,HASPIN,22%
same,%Inh,HCK,0%
same,%Inh,HIPK1,0%
same,%Inh,HIPK2,0%
same,%Inh,HIPK3,4%
same,%Inh,HIPK4,0%
CN(C1=C(c2ccccc2)C(=O)NC1=O)c1ccccc1 [SB-334860],%Inh,FLT3-autoinhibited,3%
same,%Inh,FLT3,0%
same,%Inh,FLT4,20%
same,%Inh,FRK,2%
same,%Inh,FYN,39%
same,%Inh,GAK,7%
same,%Inh,"GCN2(Kin.Dom.2,S808G)",0%
same,%Inh,GRK1,9%
same,%Inh,GRK2,8%
same,%Inh,GRK3,7%
same,%Inh,GRK4,0%
same,%Inh,GRK7,0%
same,%Inh,GSK3A,13%
same,%Inh,GSK3B; 1 µM,0%
same,%Inh,HASPIN,0%
same,%Inh,HCK,0%
same,%Inh,HIPK1,3%
same,%Inh,HIPK2,0%
same,%Inh,HIPK3,15%
same,%Inh,HIPK4,2%
Fc1ccc(-c2ncn(CCCN3CCOCC3)c2-c2ccccn2)cc1 [SB-211742],%Inh,FLT3-autoinhibited,0%
same,%Inh,FLT3,20%
same,%Inh,FLT4,0%
same,%Inh,FRK,6%
same,%Inh,FYN,0%
same,%Inh,GAK,6%
same,%Inh,"GCN2(Kin.Dom.2,S808G)",0%
same,%Inh,GRK1,0%
same,%Inh,GRK2,2%
same,%Inh,GRK3,0%
same,%Inh,GRK4,0%
same,%Inh,GRK7,0%
same,%Inh,GSK3A,0%
same,%Inh,GSK3B; [1],0%
same,%Inh,HASPIN,0%
same,%Inh,HCK,6%
same,%Inh,HIPK1,38%
same,%Inh,HIPK2,0%
same,%Inh,HIPK3,0%
same,%Inh,HIPK4,26%
Cc1ccc(NC(=O)c2ccnc(N3CCN(C)CC3)c2)cc1-c1ccc(C(=O)NCC2CC2)cc1 [GW775604],%Inh,FLT3-autoinhibited,0%
same,%Inh,FLT3,0%
same,%Inh,FLT4,0%
same,%Inh,FRK,0%
same,%Inh,FYN,0%
same,%Inh,GAK,0%
same,%Inh,"GCN2(Kin.Dom.2,S808G)",0%
same,%Inh,GRK1,0%
same,%Inh,GRK2,0%
same,%Inh,GRK3,33%
same,%Inh,GRK4,15%
same,%Inh,GRK7,0%
same,%Inh,GSK3A,0%
same,%Inh,GSK3B; [1],0%
same,%Inh,HASPIN,0%
same,%Inh,HCK,9%
same,%Inh,HIPK1,0%
same,%Inh,HIPK2,0%
same,%Inh,HIPK3,0%
same,%Inh,HIPK4,0%
COCCNC(=O)c1ccc(-c2cc(C(=O)NC3CC3)cc(F)c2C)cc1 [GW868318],%Inh,FLT3-autoinhibited,0%
same,%Inh,FLT3,15%
same,%Inh,FLT4,5%
same,%Inh,FRK,32%
same,%Inh,FYN,2%
same,%Inh,GAK,0%
same,%Inh,"GCN2(Kin.Dom.2,S808G)",12%
same,%Inh,GRK1,32%
same,%Inh,GRK2,0%
same,%Inh,GRK3,18%
same,%Inh,GRK4,7%
same,%Inh,GRK7,28%
same,%Inh,GSK3A,0%
same,%Inh,GSK3B; [1],42%
same,%Inh,HASPIN,0%
same,%Inh,HCK,24%
same,%Inh,HIPK1,23%
same,%Inh,HIPK2,15%
same,%Inh,HIPK3,35%
same,%Inh,HIPK4,17%
O=c1cc(N2CCOCC2)nc2n(Cc3cccc(C(F)(F)F)c3)ccn12 [GSK2297543],%Inh,FLT3-autoinhibited,12%
same,%Inh,FLT3,0%
same,%Inh,FLT4,0%
same,%Inh,FRK,0%
same,%Inh,FYN,42%
same,%Inh,GAK,0%
same,%Inh,"GCN2(Kin.Dom.2,S808G)",0%
same,%Inh,GRK1,0%
same,%Inh,GRK2,0%
same,%Inh,GRK3,0%
same,%Inh,GRK4,0%
same,%Inh,GRK7,0%
same,%Inh,GSK3A,6%
same,%Inh,GSK3B; [1],3%
same,%Inh,HASPIN,0%
same,%Inh,HCK,0%
same,%Inh,HIPK1,18%
same,%Inh,HIPK2,0%
same,%Inh,HIPK3,7%
same,%Inh,HIPK4,1%

# — article PMC5540273 (PLoS ONE, 2017)
